# Rows were chosen to be rich in hits. Some 11% of all compounds tested hit in one or more screens of this group.
# G9a block = qHTS Assay for Inhibitors of Histone Lysine Methyltransferase G9a. G9a H3K9 monomethylation, AlphaScreen, 2 h. hit rate 8.8% among 350,000. Histone-lysine N-methyltransferase EHMT2 (Homo sapiens), Q96KQ7. Potency, µM (doses to about 102 µM), most hits filed as inhibitors. AID 504332, 2011; note: nearly all actives have a fitted effect of over 75% in size
# Target sequence (Q96KQ7 913-1193 limits assumed): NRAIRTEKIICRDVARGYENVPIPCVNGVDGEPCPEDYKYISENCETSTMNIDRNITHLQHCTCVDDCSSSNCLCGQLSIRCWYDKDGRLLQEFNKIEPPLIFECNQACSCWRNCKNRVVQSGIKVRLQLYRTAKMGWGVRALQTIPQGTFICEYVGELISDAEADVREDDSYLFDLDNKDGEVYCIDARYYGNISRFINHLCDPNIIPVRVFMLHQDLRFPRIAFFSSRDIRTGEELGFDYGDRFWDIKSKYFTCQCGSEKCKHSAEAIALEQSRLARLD
#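 Quantitative HTS format: methyltransferase activity on a biotin-tagged H3K9 peptide is measured by AlphaScreen, using a rabbit anti-monomethyl-H3K9 antibody with streptavidin donor and anti-IgG acceptor beads. Final levels are 20 nM enzyme, 500 nM peptide, 20 uM SAM; 2 h RT.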
# PI5P4Ka inh = qHTS for Inhibitors of phosphatidylinositol 5-phosphate 4-kinase (PI5P4K). hit rate 1.2% among 330,000. PI5P4Kalpha enzyme, ADP-Glo luminescence, 60 min; hits give low values. max response, %; active = max response of -50% or lower; inconclusive = between -30% and -50%; inactive = -30% or higher; note: value at the top dose of about 77 µM
#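 PI5P4Kalpha ADP-Glo assay; 5 microM ATP final; 60 min RT reaction; HEPES pH 7.4/EGTA/CHAPS, 5% DMSO; controls lacking substrate or enzyme; luminescent end-point.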
# BAZ2B inh = qHTS Assay for Inhibitors of BAZ2B | AlphaScreen BAZ2B-H3K14Ac peptide displacement | Potency, µM (highest dose often 114 µM), actives largely listed as inhibitors | hit rate 4.4% among 360,000 | AID 504333, 2011; note: nearly all actives have a fitted effect of over 60% in size
#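 In this displacement format the biotinylated H3(5-23) peptide acetylated at Lys14 serves as ligand at 50 nM, with BAZ2B at 50 nM in PBS pH 7.4 containing 0.01% Tween-20. Donor and acceptor beads are 10 ug/mL final.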
# L3MBTL1 inh = qHTS Assay for the Inhibitors of L3MBTL1; hit rate 0.66% among 230,000; AID 485360, 2010; AlphaScreen L3MBTL1–H3K9me1 peptide binding; Lethal(3)malignant brain tumor-like protein 1 (Homo sapiens), Q9Y468; Potency, µM (highest dose often 57.1 µM), actives largely listed as inhibitors; note: nearly all actives have a fitted effect of over 60% in size
#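 L3MBTL1 50 nM + b-AHA-H3(1-15)K9me1 75 nM, 30 min RT; compound added, 30 min RT; streptavidin donor/Ni-chelate acceptor beads 10 ug/mL each final, 30 min RT dark; AlphaScreen read.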
# JMJD2A Tudor inh = qHTS Assay for Inhibitors of JMJD2A-Tudor Domain; Lysine-specific demethylase 4A (Homo sapiens), O75164; hit rate 4.4% among 390,000; AID 504339, 2011; Potency, µM (doses to about 114 µM), usual class: inhibitors; AlphaScreen JMJD2A-Tudor / H3K4me3 peptide binding; note: nearly all actives have a fitted effect of over 50% in size
# HP1b chromo inh = HTS for Inhibitors of HP1-beta Chromodomain Interactions with Methylated Histone Tails; hit rate 0.56% among 390,000; Potency, µM (top dose mostly 114 µM), usual class: inhibitors; Chromobox protein homolog 1 (Homo sapiens), P83916; AlphaScreen HP1-beta / biotin-H3K9me3 peptide binding; note: nearly all actives have a fitted effect of over 70% in size
# Target sequence (P83916 whole entry, looked up): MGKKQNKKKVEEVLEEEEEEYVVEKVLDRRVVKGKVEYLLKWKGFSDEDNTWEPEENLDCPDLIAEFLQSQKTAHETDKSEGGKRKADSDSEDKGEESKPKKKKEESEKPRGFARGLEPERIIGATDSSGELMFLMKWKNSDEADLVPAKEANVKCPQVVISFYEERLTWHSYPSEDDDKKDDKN
#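 Compound inhibition of the preformed complex between 50 nM HP1-beta and 50 nM biotinylated H3K9me3 peptide was read by AlphaScreen. Buffer was PBS pH 7.4 with 0.01% Tween-20. Incubations ran 30 min at room temperature, with 10 ug/mL donor/acceptor beads.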
# Hits are given with their value; n = inactive; u = inconclusive; x = not tested or not shown; [ ] = dose if it differs, or a comment. Unless noted, calls come from the whole dose curve; as a rule, active = well fitted inhibition curve with a large enough effect; inconclusive = small, poorly fitted or top-dose-only effect; inactive = no such curve, though single readings can be large or run the other way.
SMILES,G9a block,PI5P4Ka inh,BAZ2B inh,L3MBTL1 inh,JMJD2A Tudor inh,HP1b chromo inh
COc1cc(CNC(=O)C2CC2)ccc1OCc1ccccc1,n,n,n,x,n,n
COC(=O)C1=C(O)/C(=C\c2sccc2C)N=C1C,n,n,n,n,n,n
CCc1cc(=O)oc2cc(C)c(CN3CCCC3)c(O)c12,44.7µM,x,17.8µM,3.98µM,20µM,n
CC(=O)Nc1ccc(S(=O)(=O)Nc2nc3ccccc3nc2N2CCOCC2)cc1,x,n,x,n,n,n
Cc1ccc(NC(=O)c2oc3c(c2C)-c2[nH]ncc2CC3)c(Cl)c1,u,x,n,x,u,n
O=C(O)c1ccc(/C=N/NC(=O)C2CC2(c2ccccc2)c2ccccc2)cc1 (stereo unspecified),n,x,n,n,x,x
COc1ccc(-c2[nH]c(-c3ccccc3)nc2SCC(=O)NCc2ccco2)cc1OC,n,n,n,x,n,n
C=CCn1c(-c2ccoc2C)n[nH]c1=S,u,x,u,x,n,n
CCN(CC)c1ccc(C2Nc3cccc4cccc(c34)N2)cc1,x,n,n,n,u,u
CSc1ccc(CN2CCc3c([nH]c4ccccc34)C2)cc1,x,n,u,n,3.2µM,u
CCN(Cc1ccc(OC)cc1)c1ccc(-c2nc(-c3ccncc3)no2)cc1[N+](=O)[O-],n,x,n,x,n,n
CCCC(c1nnnn1Cc1ccco1)N1CCN(C2CCCC2)CC1 (stereo unspecified),50µM,n,u,n,u,n
O=C1ON=C(c2cccc([N+](=O)[O-])c2)/C1=C/c1ccc(O)cc1,22µM,u,u,n,n[11.4 µM],n
CN(CCc1ccccn1)S(=O)(=O)c1ccc(F)cc1,7.1µM,n,45µM,n,5.6µM,28µM
Fc1ccc(N2CCN(C(=S)NCc3ccco3)CC2)cc1,u,n,u,x,u,n
CCOC(=O)Cn1c(=O)n(CC2CCCO2)c2nc(-c3ccc(C)cc3)nc(C(N)=O)c21 (stereo unspecified),n,x,n,x,n,n
Cc1cc(O)c(CN2CCN(c3ccccc3)CC2)c2oc(=O)cc(C)c12,n,x,n,x,n,n
O=C(CSc1ncnc2nc[nH]c12)c1ccc(Cl)cc1,x,-55,u,n,18µM,n
CCCC(c1nnnn1C(C)(C)CC)N1CCN(C2CCCC2)CC1 (stereo unspecified),89µM,n,u,n,n[11.4 µM],n
CCOc1ncccc1C(=O)N1CCN(c2cccc(C)c2C)CC1,n,n,n,n,n,n
Cc1ccc(NCc2ccc(O)c3ncccc23)cc1,5µM,u,n,n,8.9µM,u
Cc1cccc(NC(=O)CN2C(=O)CCn3nc(-c4cccn4C)cc32)c1C,n,x,n,x,n,n
Cc1nn2c(=O)cc(COC(=O)c3ccc(NC(=O)C4CCCCC4)cc3)nc2s1,n,x,n,x,n,n
COc1ccccc1C(=O)Nc1ccccc1SCc1cc(=O)c2ccccc2[nH]1,n,x,n,x,n,n
CCc1ccccc1NC(=O)COC(=O)c1cn(CC)c2nc(C)ccc2c1=O,n,x,n,x,n,n
SMILES,G9a block,PI5P4Ka inh,BAZ2B inh,L3MBTL1 inh,JMJD2A Tudor inh,HP1b chromo inh
CCCSc1nsc(SCCC)c1C#N,n,n,n,x,n,n
CN(C(=O)c1ccno1)c1nnc(-c2ccccn2)s1,u,n,50.1µM,n,u,n
COc1ccccc1CNC(=O)CCCn1c(=O)c2ccccc2n(CC(=O)Nc2c(C)cc(C)cc2C)c1=O,n,x,n,x,n,n
Cc1ccc(SCC(=O)Nc2ccc(F)cc2[N+](=O)[O-])cc1C,u,n,13µM,u,u,50µM
CCC(=O)N1CCCc2cc(S(=O)(=O)N3CCC(C(=O)NCc4ccc(F)cc4)CC3)ccc21,n,x,n,x,56.2µM,n
Cc1cnc(C(=O)OCC(=O)c2c[nH]c3ccccc23)cn1,n[12.7 µM],n,n,n,n,n
COc1ccc2c(CCNC(N)=S)c[nH]c2c1,n,n,89.1µM,x,20µM,n
CCN(CC)c1ccc(/C=C2\SC(=O)N(C(C)C)C2=O)o1,7.08µM,n,u,n,n,n
Cc1cccc2sc(NNC(=O)c3ccc(S(=O)(=O)N4CCc5ccccc5C4)cc3)nc12,40µM,n,4µM,u,8.9µM,n
O=Cc1cn(-c2ccccc2)nc1-c1ccc(F)cc1,n,n,n,n,n,n
O=c1c2cn(Cc3ccc(F)cc3)c3ccccc3c-2nn1Cc1ccc(F)cc1,31.6µM,n,n,x,n,n
Cc1cc2c(cc1C)CN(c1ccccc1)C2,7.1µM,n,n,n,u,n
O=C(O)CSc1nc2ccccc2n1Cc1ccccc1,n,n,n,n,89.1µM,n
C#CCOCCOCCOCCNc1nc(N2CCN(C(=O)[C@H](CCCCN)n3cc([C@@H](N)CO)nn3)CC2)nc(N2CCN(C(=O)[C@H](Cc3ccc(O)cc3)n3cc([C@@H](N)CC(C)C)nn3)CC2)n1,u,n,31.6µM,n,56.2µM,n
CC(C)(C)c1cc(CN2CCN(CCO)CC2)cc(C(C)(C)C)c1O,u,x,u,n,n,n
Cc1ccccc1CNC(=O)Cn1c(=O)c2cccn2c2cccnc21,n,x,n,x,n,n
CCCCNC1=CC(=O)C(NCCCC)=CC1=O,x,n,x,x,40µM,18µM
CCn1cc(C(=O)NCc2cccnc2)c2cc(OC)c(OC)cc2c1=O,11µM,n,n,n,n,n
Cc1ccc(-n2nc3ccc(NC(=O)c4ccc5c(c4)OCO5)cc3n2)cc1,70.8µM,x,n,n,n,n
Cc1ccc(CN(C(=O)COc2cccc(Cl)c2)c2ccccn2)o1,n,x,n,x,n,n
CCCOc1cccc(C(=O)NC(=S)Nc2ccccc2)c1,n,n,u,n,u,u
Nc1ccc2nn(-c3ccc(F)cc3)nc2c1,n,n,n,x,n,n
CCc1nn2c(=O)cc(COC(=O)c3cccc(NC(=O)CCc4ccccc4)c3)nc2s1,n,x,n,x,n,n
O=C(NCCCn1ccnc1)/C(=C/c1ccco1)NC(=O)c1ccccc1,x,n,x,x,n,n
CN1C(=O)C(CC(=O)Nc2ccc(Cl)cc2)N(Cc2ccco2)C1=S (stereo unspecified),45µM,u,u,n,n,n
CC(C)c1ccc(/C=N/n2c(COc3ccccc3)n[nH]c2=S)cc1,50µM,n,u,x,35µM,40µM
O=C(NCc1ccc2c(c1)OCO2)c1ccc2c(c1)OCO2,n[12.7 µM],n,n,x,n,n
COc1ccc(CNC(=O)Nc2cccs2)cc1OC,12.6µM,n,n,n,n,n
CSc1ccc(/C=N\Nc2nncn2N)cc1,u,n,n,x,n,n
